# High-throughput results as filed in PubChem.
# Pf gamet viab: kills late stage P. falciparum gametocytes. hit rate 0.065% among 150,000. inhibition, % at 10.9 µM. P. falciparum stage V gametocytes, ATP luminescence, 24 h;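 active = inhibition above the mean plus 3 SD of compounds within the control limits, set per campaign, cut at about 38% in these data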;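 note: 0% = DMSO wells and 100% = medium only without gametocytes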
# S1P4 ag: human S1P4 receptor agonism; S1P4-expressing cell line, agonist reporter assay; O95977; AID 1509; hit rate 0.35% among 220,000; activation, % at 4.98 µM; in the data active = activation above about 11%;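 note: 0% = DMSO vehicle and 100% = reference agonist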
# S1P3 antagonist: S1P3 (human) receptor antagonism. CHO S1P3 NFAT-BLA reporter, FRET fluorescence, antagonist mode. Q99500. inhibition, % at 4.98 µM. hit rate 0.27% among 170,000;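 active = inhibition above the plate cutoff, the mean inhibition of test wells on that plate plus 3 SD, cut at about 28% in these data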;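 note: cells challenged with S1P at its EC80 of 0.8 µM; blue over green emission ratio from cleaved BLA substrate after 4 h stimulation; 0% = S1P-stimulated wells and 100% = unstimulated DMSO-only wells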
# Hsp70 act: transcriptional activators of Hsp70; HeLa Hsp70 promoter luciferase reporter, luminescence; scaled: vehicle 0, proteasome-inhibitor control 100%; activation, % at 10 µM; hit rate 0.04% among 200,000; AID 1203;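 active = activation above the mean across all tested compounds plus 3 SD, cutoff set per campaign, cut at about 5.5% in these data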;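 note: 100% = MG132 at 30 µM as the positive control and 0% = DMSO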
# S1P4 antagonist: blocks the human S1P4 receptor. O95977. inhibition, % at 4.98 µM. S1P4-expressing cells, antagonist mode, reporter read-out. AID 1510. hit rate 0.26% among 220,000; in the data active = inhibition above about 29%;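 note: 0% = wells stimulated with agonist and 100% = vehicle wells without agonist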
# S1P4 agonist cf: human S1P4 agonism, confirmation | shares compounds with S1P4 ag | S1P4 agonist cell-based reporter assay | activation, % at 4.98 µM | hit rate 7% among 740 | AID 1523; in the data active = activation above about 12%;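 note: 0% = vehicle and 100% = full reference agonist response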
# S1P1 agonist: counter-screen for S1P4 agonists: agonists of human S1P1; shares compounds with S1P4 ag; S1P1 agonist cell-based assay, activation; activation, % at 4.98 µM; hit rate 4% among 740; AID 1563; in the data active = activation above about 21%;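 note: 0% = vehicle wells and 100% = reference agonist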
# Target sequence (P21453 whole entry, looked up): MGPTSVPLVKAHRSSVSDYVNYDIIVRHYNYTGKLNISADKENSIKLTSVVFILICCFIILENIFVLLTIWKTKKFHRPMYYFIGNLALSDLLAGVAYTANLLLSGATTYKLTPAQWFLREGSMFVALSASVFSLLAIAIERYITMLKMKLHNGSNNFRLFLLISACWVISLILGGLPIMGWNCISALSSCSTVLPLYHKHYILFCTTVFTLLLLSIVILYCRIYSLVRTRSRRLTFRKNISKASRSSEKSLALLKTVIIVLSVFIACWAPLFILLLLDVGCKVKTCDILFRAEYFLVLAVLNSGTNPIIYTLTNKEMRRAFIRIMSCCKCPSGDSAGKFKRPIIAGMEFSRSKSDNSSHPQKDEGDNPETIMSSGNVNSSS
# * marks the source's active call; other numbers are inactive results; . = no result shown. Rows were chosen to be rich in hits. Some 0.83% of all compounds tested hit in one or more screens of this group.
SMILES,Pf gamet viab,S1P4 ag,S1P3 antagonist,Hsp70 act,S1P4 antagonist,S1P4 agonist cf,S1P1 agonist
O=C(NCc1ccccc1)N[C@@H](Cc1c[nH]c2ccccc12)C(=O)O,.,14.2*,-10.8,0.0,6.7,-1.2,0.4
COC(=O)c1c(NC2=NS(=O)(=O)c3ccccc32)sc2c1CCC(C(C)(C)C)C2 (configuration not stated),15.6,.,.,.,.,.,.
COc1ccc(S(=O)(=O)Nc2cccc(N(C)S(C)(=O)=O)c2)cc1Br,24.2,11.4*,-12.4,-0.5,-7.9,-1.2,9.4
O=C(Nc1nnc(C2CC2)s1)c1ccc(S(=O)(=O)c2ccccc2)cc1,.,14.1*,.,-0.1,-13.8,-1.7,0.9
Cc1ccc(S(=O)(=O)N(C)C)cc1-n1c(SCC(=O)Nc2ccc(F)cc2)nc2ccccc2c1=O,-9.8,11.0*,-3.1,-0.4,-13.1,-2.1,1.1
C/C(CC1CC(COCC(C)C)OC1=O)=N\NC(N)=S (configuration not stated),-7.2,12.7*,-14.1,-0.4,-9.1,-1.6,-0.6
CC1C2=C(CC(C)(C)CC2=O)NC2=C1C(=O)CC(C)(C)C2,.,17.7*,-8.8,-0.5,-4.5,7.5,7.6
COc1ccc2nc(NC3=NC(C(=O)Nc4ccc(C)cc4)CC(=O)N3)nc(C)c2c1 (configuration not stated),.,37.7*,-14.0,-0.4,-14.5,-1.4,-2.0
CCCC(=O)N1CCN(c2ccc(NC(=O)c3ccc(Br)o3)cc2)CC1,1.5,-2.2,5.2,0.0,-21.4,.,.
C=CCNc1cnn(CC(C)=O)c(=O)c1Br,7.7,0.9,.,-0.1,-0.7,.,.
Cc1ccc(CNC(=O)C2CN(S(C)(=O)=O)c3cc(Cl)ccc3O2)cc1 (configuration not stated),7.0,63.4*,-12.9,0.5,-22.6,-2.3,3.1
Cc1cccc(NC(=O)c2ccc(NS(=O)(=O)c3cccc4cccnc34)cc2)c1,5.9,.,.,.,.,.,.
O=C(Nc1ccc(N2C(=O)C3C4C=CC(C4)C3C2=O)cc1Cl)c1cccs1 (configuration not stated),2.1,-1.1,-16.7,0.1,-4.6,.,.
Cc1ccc(NC(=O)c2ccc(OC(=O)CCN3C(=O)c4ccccc4C3=O)cc2)cc1,.,11.3*,.,0.0,1.3,0.7,-6.8
COc1ccc(OC(=O)c2ccncc2)cc1,.,-1.3,8.4,-0.3,10.9,.,.
O=C(CN1C(=O)NC(c2ccccc2)(c2ccccc2)C1=O)NCCNCCO,-22.5,.,.,.,.,.,.
CCCC[C@H](CN[C@@H](CNC)[C@H](C)CC)NCCC12CCC(CC1)C2,-20.8,.,.,.,.,.,.
CCCNc1ccc(C(=O)OCC)cc1[N+](=O)[O-],21.1,33.6*,-14.3,0.1,-9.1,-1.7,7.8
FC(F)(F)c1cnc(Sc2nc3nccc(-c4ccc(Cl)cc4)n3n2)c(Cl)c1,12.8,0.3,.,-0.1,-6.4,.,.
Cc1c(C(=O)Nc2c(C)n(C)n(-c3ccccc3)c2=O)oc2ccccc12,.,-1.7,1.4,-0.1,9.3,.,.
Nc1nc(Cl)nc2ncn(Cc3ccccc3)c12,-28.9,.,.,.,.,.,.
CC1Cc2ccccc2N1C(=O)NC1CC(=O)N(c2ccc3c(c2)OCCO3)C1 (configuration not stated),-7.5,1.0,0.2,0.4,1.2,.,.
Cc1nc2scc(-c3ccc(Cl)cc3)c2c(=O)o1,-9.6,4.2,.,-0.2,-6.0,.,.
CC(Nc1ccc2c(c1)OCCO2)C(=O)N1c2ccccc2CC1C (configuration not stated),-21.9,15.5*,-2.6,-0.2,-7.7,29.3*,-1.3
CC(C)NC(=O)C1CCN(C(=O)c2cc3sccc3n2Cc2ccc(F)cc2)CC1,.,16.0*,-1.6,-0.4,1.7,0.3,6.9
SMILES,Pf gamet viab,S1P4 ag,S1P3 antagonist,Hsp70 act,S1P4 antagonist,S1P4 agonist cf,S1P1 agonist
COc1ccc(CN2CCN(C3CCC3)CC2CCO)c(C)c1C (configuration not stated),-18.9,.,.,.,.,.,.
S=c1[nH]nc(-c2cc(-c3ccccc3)n[nH]2)n1/N=C/c1ccccc1,22.8,0.8,2.2,.,-12.9,.,.
COc1ccc(CC2(CO)CCN(Cc3cnn(C)c3C)CC2)cc1,-3.8,17.4*,-11.4,-0.2,7.9,-1.3,-8.5
COCCNC(=O)Cn1c(=O)n(CCCCCC(=O)Nc2ccccc2)c(=O)c2sccc21,.,21.1*,-2.6,-0.2,0.7,-2.1,-3.1
CC(=O)N(CCCN(C)C)Cc1ccccn1,3.2,20.2*,-21.3,.,4.4,-2.5,-6.6
Cc1ccc(OCCn2cc(/C=C3\C(=O)NN(c4ccccc4)C3=O)c3ccccc32)cc1,2.6,14.1*,6.5,-0.2,4.7,-1.9,-2.8
Cc1nc2ccc([N+](=O)[O-])cc2nc1C,15.1,0.0,-20.9,-0.2,-13.5,.,.
CC1Cc2ccccc2N1C(=O)Cn1cnc2ccccc21 (configuration not stated),-9.3,1.0,-11.1,-0.3,-12.9,.,.
CCCN(CCC)CC(O)Cn1cc(/C=C/C(=O)c2ccccc2)c2ccccc21 (configuration not stated),5.5,2.3,21.5,0.0,16.0,.,.
COc1ccccc1-c1cc(C(F)(F)F)nc(S(=O)(=O)CCCC(=O)NC(C)C)n1,0.3,0.2,0.8,-0.4,-5.3,.,.
CCOC(=O)Cc1csc(NC(=O)CSc2nc(N)c3c(C)c(C)sc3n2)n1,.,24.1*,.,-0.5,-8.7,-1.4,-2.9
COc1ccccc1-c1nnc(NC(=O)C(C)Sc2nncn2C)s1 (configuration not stated),-13.5,1.6,0.2,0.2,7.9,.,.
O=C(NC(Cc1c[nH]c2ccccc12)C(=O)O)c1ccco1 (configuration not stated),.,-2.3,.,-0.4,-16.4,.,.
CCN1/C(=C/C=C/C=C/c2sc3ccccc3[n+]2CC)Sc2ccccc21,.,0.5,-2.7,-0.4,-3.3,.,.
C=CCn1c(COc2cc(C)ccc2C(C)C)nnc1SCC(=O)c1c(N)n(C)c(=O)n(C)c1=O,-5.3,13.2*,-0.6,-0.3,-6.7,-0.3,1.0
COc1ccc(C2C(C(=O)O)c3ccccc3C(=O)N2Cc2ccco2)cc1 (configuration not stated),18.8,1.3,-4.3,.,-1.7,.,.
CCOC(=O)CC1Sc2ccccc2NC1=S (configuration not stated),-1.9,63.4*,-18.1,.,12.5,-0.8,-0.8
N#Cc1cc2c(=O)n3ccccc3nc2n(-c2ccccc2Cl)c1=O,-22.5,28.3*,-47.8,-0.3,-52.0,15.6*,29.2*
O=C(Cn1cnc2ccccc21)N1CCN(S(=O)(=O)c2ccccc2)CC1,-16.2,15.1*,20.6,-0.5,-13.4,-2.1,-1.9
OC1(c2ccc(Cl)cc2)CN(c2ccccc2)C2=[N+]1CCS2 (configuration not stated),-7.4,1.0,9.5,-0.1,-12.4,.,.
O=C(NCc1ccco1)c1cc([N+](=O)[O-])ccc1N1CCOCC1,-9.8,4.8,-5.0,0.2,0.4,.,.
